# From PubChem BioAssay (EPA / NIEHS)
# Records with an inconclusive call do not appear. Active and inactive are the calls of the source. The calls were made as follows: active = hit-call score of the fitted dose curve at least 0.9, where 1 is the maximum; inconclusive = response in the unintended direction; inactive = score below 0.9.
# Assays:
# [1] = biological target: human Mitogen- and Stress-activated Protein Kinase-1 (Msk1), RPS6KA5 (gene 9252) (UniProt O75582); test: NVS_ENZ_hMsk1: NovaScreen (NVS) Enzymatic Assay for human Mitogen- and Stress-activated Protein Kinase-1 (Msk1) (AID 2283187)
# Sequence of human Mitogen- and Stress-activated Protein Kinase-1 (Msk1), RPS6KA5 (gene 9252) (O75582 whole entry, looked up): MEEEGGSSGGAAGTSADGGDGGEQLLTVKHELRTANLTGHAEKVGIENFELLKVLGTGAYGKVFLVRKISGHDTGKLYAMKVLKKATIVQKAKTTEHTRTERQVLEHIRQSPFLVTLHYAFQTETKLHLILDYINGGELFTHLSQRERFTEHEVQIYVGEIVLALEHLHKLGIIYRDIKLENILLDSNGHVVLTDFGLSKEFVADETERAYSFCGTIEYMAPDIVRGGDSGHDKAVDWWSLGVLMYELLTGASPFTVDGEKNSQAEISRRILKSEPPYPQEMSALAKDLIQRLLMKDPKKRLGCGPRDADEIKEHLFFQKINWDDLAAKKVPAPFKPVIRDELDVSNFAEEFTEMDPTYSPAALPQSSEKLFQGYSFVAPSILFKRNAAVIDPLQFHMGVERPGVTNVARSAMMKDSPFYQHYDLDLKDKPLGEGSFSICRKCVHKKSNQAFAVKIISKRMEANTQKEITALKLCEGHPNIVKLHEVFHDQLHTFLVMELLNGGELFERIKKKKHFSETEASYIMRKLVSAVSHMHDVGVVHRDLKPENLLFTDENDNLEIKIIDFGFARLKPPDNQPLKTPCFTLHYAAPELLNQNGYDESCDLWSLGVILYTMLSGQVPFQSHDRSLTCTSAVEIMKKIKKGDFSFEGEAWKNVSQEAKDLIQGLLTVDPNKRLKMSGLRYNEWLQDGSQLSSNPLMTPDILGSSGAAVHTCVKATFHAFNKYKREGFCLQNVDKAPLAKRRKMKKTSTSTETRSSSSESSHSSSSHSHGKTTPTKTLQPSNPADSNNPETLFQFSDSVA
# Method in brief: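 Recombinant kinase with fluorescent substrate; product separated by electrophoretic mobility shift, read 1 h after dosing. Screened in duplicate at 25 uM; hits (e.g. ≥30% inhibition) tested in concentration–response up to 50 uM. DMSO baseline.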
# [2] = biological target: human NIMA (Never In Mitosis Gene A)-Related Kinase 2 (NEK2), NEK2 (gene 4751) (UniProt P51955); test: NVS_ENZ_hNEK2: NovaScreen (NVS) Enzymatic Assay for human NIMA (Never In Mitosis Gene A)-Related Kinase 2 (NEK2) (AID 2283188)
# Method in brief: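 Cell-free NEK2 enzyme activity after 1 h exposure, read by fluorescence with electrophoretic mobility shift separating substrate and product. Primary screen in duplicate at 25 uM; actives then run as concentration series. Loss of signal versus DMSO scored.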
# [3] = biological target: cAMP-dependent protein kinase catalytic subunit alpha (Homo sapiens) (UniProt P17612); test: NVS_ENZ_hPKA: NovaScreen (NVS) Enzymatic Assay for human Protein Kinase A (PKA) (AID 2283192)
# Method in brief: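 Recombinant human PKA with specific fluorescent substrate, product separated by electrophoretic mobility shift, read 1 h after dosing. Primary screen at 25 uM in duplicate; actives then run in concentration-response up to 50 uM, activity relative to DMSO.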
# [4] = biological target: human Protein Tyrosine Phosphatase Non-receptor Type 1 (PTPN1), PTPN1 (gene 5770) (UniProt P18031); test: NVS_ENZ_hPTPN1: NovaScreen (NVS) Enzymatic Assay for human Protein Tyrosine Phosphatase Non-receptor Type 1 (PTPN1) (AID 2283201)
# Sequence of human Protein Tyrosine Phosphatase Non-receptor Type 1 (PTPN1), PTPN1 (gene 5770) (P18031 whole entry, looked up): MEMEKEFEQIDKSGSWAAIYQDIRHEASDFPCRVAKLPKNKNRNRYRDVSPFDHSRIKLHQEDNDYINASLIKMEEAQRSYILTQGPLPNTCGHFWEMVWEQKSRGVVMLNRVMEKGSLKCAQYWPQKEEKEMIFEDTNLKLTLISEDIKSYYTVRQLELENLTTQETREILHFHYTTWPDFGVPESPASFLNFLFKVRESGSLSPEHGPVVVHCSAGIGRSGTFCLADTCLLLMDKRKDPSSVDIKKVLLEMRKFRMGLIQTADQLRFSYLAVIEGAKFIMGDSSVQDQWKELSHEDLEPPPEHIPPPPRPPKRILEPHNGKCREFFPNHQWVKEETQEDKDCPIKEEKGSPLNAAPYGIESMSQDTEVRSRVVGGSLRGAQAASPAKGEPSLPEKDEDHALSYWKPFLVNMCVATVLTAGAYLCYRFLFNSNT
# Method in brief: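 Cell-free fluorogenic-substrate activity assay on recombinant enzyme, read 1.33 h after dosing by fluorescence and electrophoretic mobility shift; loss of signal vs DMSO baseline. Primary screen in duplicate at 25 uM, hits then run in concentration-response up to 50 uM.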
# [5] = biological target: human Phosphatase and Tensin Homolog (PTEN), PTEN (gene 5728) (UniProt P60484); test: NVS_ENZ_hPTEN: NovaScreen (NVS) Enzymatic Assay for human Phosphatase and Tensin Homolog (PTEN) (AID 2283203)
# Sequence of human Phosphatase and Tensin Homolog (PTEN), PTEN (gene 5728) (P60484 whole entry, looked up): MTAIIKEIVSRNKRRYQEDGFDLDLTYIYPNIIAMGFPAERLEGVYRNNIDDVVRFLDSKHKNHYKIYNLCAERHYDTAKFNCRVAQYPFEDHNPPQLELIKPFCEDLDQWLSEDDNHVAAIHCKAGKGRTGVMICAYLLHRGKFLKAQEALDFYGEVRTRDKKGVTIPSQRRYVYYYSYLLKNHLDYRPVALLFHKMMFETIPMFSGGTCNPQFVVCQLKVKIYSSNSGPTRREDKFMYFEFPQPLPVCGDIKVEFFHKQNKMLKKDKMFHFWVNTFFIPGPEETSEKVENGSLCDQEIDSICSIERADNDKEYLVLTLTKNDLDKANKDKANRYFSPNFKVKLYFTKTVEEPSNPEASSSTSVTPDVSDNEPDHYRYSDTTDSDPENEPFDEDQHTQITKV
# Method in brief: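 Cell-free recombinant human PTEN with fluorescent substrate; product separated by electrophoretic mobility shift and read by fluorescence 1 h after dosing. Primary screen in duplicate at 25 uM, actives followed in concentration series versus DMSO.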
# [6] = biological target: Tyrosine-protein phosphatase non-receptor type 12 (Homo sapiens) (UniProt Q05209); test: NVS_ENZ_hPTPN12: NovaScreen (NVS) Enzymatic Assay for human Protein Tyrosine Phosphatase Non-receptor Type 12 (PTPN12) (AID 2283204)
# Method in brief: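 Single-concentration duplicates (25 uM) preceded singleton concentration-response up to 50 uM for chemicals passing threshold. Cell-free recombinant PTPN12 activity was read 1.33 h after dosing via fluorescence after mobility-shift separation; loss of signal versus DMSO.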
# [7] = biological target: human Phosphodiesterase 4A1 (PDE4A1), PDE4A (gene 5141) (UniProt P27815); test: NVS_ENZ_hPDE4A1: NovaScreen (NVS) Enzymatic Assay for human Phosphodiesterase 4A1 (PDE4A1) (AID 2283191)
# Method in brief: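 Cell-free recombinant human PDE4A1 with fluorescent substrate; product separated by electrophoretic mobility shift, 1 h. Screened at 25 uM, then up to 50 uM in concentration-response; loss of signal fitted against DMSO.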
# [8] = biological target: human Matrix Metalloproteinase-7 (MMP7), MMP7 (gene 4316) (UniProt P09237); test: NVS_ENZ_hMMP7: NovaScreen (NVS) Enzymatic Assay for human Matrix Metalloproteinase-7 (MMP7) (AID 2283183)
# Sequence of human Matrix Metalloproteinase-7 (MMP7), MMP7 (gene 4316) (P09237 whole entry, looked up): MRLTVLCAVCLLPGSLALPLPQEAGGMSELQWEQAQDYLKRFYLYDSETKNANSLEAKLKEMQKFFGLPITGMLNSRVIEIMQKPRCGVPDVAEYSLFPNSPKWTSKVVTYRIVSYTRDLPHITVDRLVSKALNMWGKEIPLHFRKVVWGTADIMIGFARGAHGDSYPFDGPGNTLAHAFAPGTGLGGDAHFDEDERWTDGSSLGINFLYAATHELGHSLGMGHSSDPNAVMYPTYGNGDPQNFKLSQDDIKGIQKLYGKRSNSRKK
# Method in brief: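 Cell-free fluorescence enzymatic assay read 1 h after compound addition, activity loss analyzed against DMSO. Primary duplicate testing at 25 uM; compounds meeting threshold rerun in singleton concentration-response up to 50 uM.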
# [9] = biological target: human Phosphodiesterase 10 (PDE10), PDE10A (gene 10846) (UniProt Q9Y233); test: NVS_ENZ_hPDE10: NovaScreen (NVS) Enzymatic Assay for human Phosphodiesterase 10 (PDE10) (AID 2283195)
# Sequence of human Phosphodiesterase 10 (PDE10), PDE10A (gene 10846) (Q9Y233 whole entry, looked up): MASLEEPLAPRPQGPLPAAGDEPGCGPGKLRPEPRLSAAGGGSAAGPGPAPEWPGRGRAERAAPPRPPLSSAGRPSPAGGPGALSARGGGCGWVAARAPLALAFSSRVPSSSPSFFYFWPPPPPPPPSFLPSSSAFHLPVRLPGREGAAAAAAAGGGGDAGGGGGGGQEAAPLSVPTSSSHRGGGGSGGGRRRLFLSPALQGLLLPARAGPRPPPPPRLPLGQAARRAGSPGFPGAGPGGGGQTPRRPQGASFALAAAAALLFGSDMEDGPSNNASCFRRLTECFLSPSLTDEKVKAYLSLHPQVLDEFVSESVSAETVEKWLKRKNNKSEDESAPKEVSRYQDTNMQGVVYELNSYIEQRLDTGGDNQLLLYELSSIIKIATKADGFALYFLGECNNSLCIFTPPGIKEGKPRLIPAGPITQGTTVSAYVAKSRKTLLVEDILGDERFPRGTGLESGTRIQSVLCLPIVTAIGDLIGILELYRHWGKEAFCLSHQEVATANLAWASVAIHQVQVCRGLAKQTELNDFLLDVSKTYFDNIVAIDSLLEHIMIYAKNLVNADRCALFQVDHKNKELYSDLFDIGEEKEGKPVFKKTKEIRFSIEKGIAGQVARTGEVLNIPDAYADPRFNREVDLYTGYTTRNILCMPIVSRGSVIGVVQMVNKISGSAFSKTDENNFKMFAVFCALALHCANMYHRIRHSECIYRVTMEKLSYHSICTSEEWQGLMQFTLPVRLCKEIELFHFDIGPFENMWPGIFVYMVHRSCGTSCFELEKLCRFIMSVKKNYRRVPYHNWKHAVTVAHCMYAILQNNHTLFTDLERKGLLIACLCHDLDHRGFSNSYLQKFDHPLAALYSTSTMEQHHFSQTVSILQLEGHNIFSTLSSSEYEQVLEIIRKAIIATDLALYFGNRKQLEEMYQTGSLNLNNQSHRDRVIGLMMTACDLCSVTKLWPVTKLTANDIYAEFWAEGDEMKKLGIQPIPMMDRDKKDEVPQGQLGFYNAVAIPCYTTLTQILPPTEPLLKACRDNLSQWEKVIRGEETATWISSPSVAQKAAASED
# Method in brief: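 Fluorescence/mobility-shift readout of PDE10A enzyme activity, taken 1 h post-dosing. Primary screen in duplicate at 25 uM; actives (e.g. ≥30% inhibition) retested as singleton concentration-response, top concentration 50 uM.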
# [10] = biological target: Tyrosine-protein phosphatase non-receptor type 11 (Homo sapiens) (UniProt Q06124); test: NVS_ENZ_hPTPN11: NovaScreen (NVS) Enzymatic Assay for human Protein Tyrosine Phosphatase Non-receptor Type 11 (PTPN11) (AID 2283202)
# Method in brief: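 Recombinant human PTPN11 activity on a fluorescent substrate, with substrate/product separated by electrophoretic mobility shift; read 0.5 h after dosing, loss of signal vs DMSO. Duplicate 25 uM screen, then concentration-response up to 50 uM.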
# [11] = biological target: human p21 Activated Kinase 4 (PAK4), PAK4 (gene 10298) (UniProt O96013); test: NVS_ENZ_hPAK4: NovaScreen (NVS) Enzymatic Assay for human p21 Activated Kinase 4 (PAK4) (AID 2283189)
# Sequence of human p21 Activated Kinase 4 (PAK4), PAK4 (gene 10298) (O96013 whole entry, looked up): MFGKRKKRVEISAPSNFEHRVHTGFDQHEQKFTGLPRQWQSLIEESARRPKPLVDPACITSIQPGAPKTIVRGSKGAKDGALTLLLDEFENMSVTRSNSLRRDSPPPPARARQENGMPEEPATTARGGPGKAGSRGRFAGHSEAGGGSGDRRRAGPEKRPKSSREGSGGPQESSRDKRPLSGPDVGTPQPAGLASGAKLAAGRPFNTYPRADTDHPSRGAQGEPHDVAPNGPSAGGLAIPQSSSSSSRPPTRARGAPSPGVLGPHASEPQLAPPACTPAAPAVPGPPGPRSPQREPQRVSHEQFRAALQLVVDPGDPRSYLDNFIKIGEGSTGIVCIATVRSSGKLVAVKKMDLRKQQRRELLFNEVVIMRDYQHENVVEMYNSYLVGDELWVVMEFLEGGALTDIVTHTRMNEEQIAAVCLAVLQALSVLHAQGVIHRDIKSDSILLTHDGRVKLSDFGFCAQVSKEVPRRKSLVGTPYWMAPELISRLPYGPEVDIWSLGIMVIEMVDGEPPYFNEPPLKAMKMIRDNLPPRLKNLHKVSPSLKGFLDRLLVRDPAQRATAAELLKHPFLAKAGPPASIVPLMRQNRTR
# Method in brief: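 Cell-free recombinant human PAK4 activity assay; fluorescent substrate and product separated by electrophoretic mobility shift, read 1 h after dosing. Initially tested in duplicate at 25 uM, relative to DMSO baseline.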
# [12] = biological target: human Phosphoinositide 3-kinase alpha (PI3Ka), PIK3CA (gene 5290) (UniProt P42336); test: NVS_ENZ_hPI3Ka: NovaScreen (NVS) Enzymatic Assay for human Phosphoinositide 3-kinase alpha (PI3Ka) (AID 2283196)
# Method in brief: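 Recombinant human PI3Kα with fluorescent substrate, 1 h, product separated by electrophoretic mobility shift; 25 uM duplicate screen, hits (e.g., 30% inhibition) retested singly up to 50 uM; loss of signal vs DMSO.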
# [13] = biological target: Tyrosine-protein phosphatase non-receptor type 13 (Homo sapiens) (UniProt Q12923); test: NVS_ENZ_hPTPN13: NovaScreen (NVS) Enzymatic Assay for human Protein Tyrosine Phosphatase Non-receptor Type 13 (PTPN13) (AID 2283205)
# Method in brief: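 Cell-free assay of recombinant human PTPN13 with a fluorescent substrate, product separated by electrophoretic mobility shift and read 0.5 h after dosing. Primary screen at 25 uM in duplicate, then concentration-response up to 50 uM. Loss of signal fitted against DMSO.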
# [14] = biological target: human Matrix Metalloproteinase-9 (MMP9), MMP9 (gene 4318) (UniProt P14780); test: NVS_ENZ_hMMP9: NovaScreen (NVS) Enzymatic Assay for human Matrix Metalloproteinase-9 (MMP9) (AID 2283190);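 also: cell-free recombinant MMP9 protease activity read by fluorescent substrate signal; active means inhibition seen as loss of fluorescence signal versus DMSO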
# Sequence of human Matrix Metalloproteinase-9 (MMP9), MMP9 (gene 4318) (P14780 whole entry, looked up): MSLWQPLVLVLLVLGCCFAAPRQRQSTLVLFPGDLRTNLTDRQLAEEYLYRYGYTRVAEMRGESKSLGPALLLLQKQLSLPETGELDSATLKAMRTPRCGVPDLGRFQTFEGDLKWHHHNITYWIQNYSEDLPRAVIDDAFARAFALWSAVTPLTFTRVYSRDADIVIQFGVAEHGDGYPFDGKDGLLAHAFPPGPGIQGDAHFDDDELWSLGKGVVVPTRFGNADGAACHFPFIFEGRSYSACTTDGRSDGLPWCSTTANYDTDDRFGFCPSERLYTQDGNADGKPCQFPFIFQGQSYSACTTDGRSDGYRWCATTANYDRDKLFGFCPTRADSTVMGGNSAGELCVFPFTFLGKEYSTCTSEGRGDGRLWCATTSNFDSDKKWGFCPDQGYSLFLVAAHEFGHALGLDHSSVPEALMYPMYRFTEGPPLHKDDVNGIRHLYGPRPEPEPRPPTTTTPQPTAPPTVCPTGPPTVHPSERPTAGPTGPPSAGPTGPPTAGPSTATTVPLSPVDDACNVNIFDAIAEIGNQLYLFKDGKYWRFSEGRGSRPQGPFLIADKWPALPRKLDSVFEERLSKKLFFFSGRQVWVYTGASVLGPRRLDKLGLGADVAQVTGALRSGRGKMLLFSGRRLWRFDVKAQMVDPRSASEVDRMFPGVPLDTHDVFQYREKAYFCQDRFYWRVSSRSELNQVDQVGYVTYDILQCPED
# Method in brief: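 Cell-free recombinant MMP9 enzyme activity measured by fluorescence intensity 1 h after dosing. Primary screen in duplicate at 25 uM, actives followed in concentration series; loss of signal relative to DMSO.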
# [15] = biological target: human Matrix Metalloproteinase-3 (MMP3), MMP3 (gene 4314) (UniProt P08254); test: NVS_ENZ_hMMP3: NovaScreen (NVS) Enzymatic Assay for human Matrix Metalloproteinase-3 (MMP3) (AID 2283185)
# Method in brief: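 Cell-free recombinant human MMP3 activity, fluorescence intensity read 1 h after dosing. Primary screen duplicate at 25 uM, actives retested in concentration series; loss of signal vs DMSO baseline.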
# [16] = biological target: Serine/threonine-protein phosphatase PP1-alpha catalytic subunit (Homo sapiens) (UniProt P62136); test: NVS_ENZ_hPPP1CA: NovaScreen (NVS) Enzymatic Assay for human Protein Phosphatase 1 Aatalytic subunit Alpha (PPP1CA) (AID 2283200)
# Sequence of Serine/threonine-protein phosphatase PP1-alpha catalytic subunit (Homo sapiens) (P62136 whole entry, looked up): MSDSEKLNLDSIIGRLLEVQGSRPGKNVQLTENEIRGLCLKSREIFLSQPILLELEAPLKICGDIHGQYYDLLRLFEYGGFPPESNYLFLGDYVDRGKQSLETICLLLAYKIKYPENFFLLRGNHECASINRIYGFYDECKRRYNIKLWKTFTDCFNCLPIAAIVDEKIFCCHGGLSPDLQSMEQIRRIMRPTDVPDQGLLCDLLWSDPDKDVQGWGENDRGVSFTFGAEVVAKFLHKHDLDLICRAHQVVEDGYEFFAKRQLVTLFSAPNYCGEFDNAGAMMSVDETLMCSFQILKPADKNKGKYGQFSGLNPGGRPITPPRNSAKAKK
# Method in brief: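 Recombinant enzyme activity read by fluorescence with electrophoretic mobility shift separating substrate from product, 1.33 h after dosing; loss of signal vs DMSO baseline. Primary screen in duplicate at 25 uM; actives retested in concentration-response up to 50 uM.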
# [17] = biological target: human Protein Phosphatase, Mg2+/Mn2+ Dependent 1A (PPM1A), PPM1A (gene 5494) (UniProt P35813); test: NVS_ENZ_hPPM1A: NovaScreen (NVS) Enzymatic Assay for human Protein Phosphatase, Mg2+/Mn2+ Dependent 1A (PPM1A) (AID 2283198)
# Sequence of human Protein Phosphatase, Mg2+/Mn2+ Dependent 1A (PPM1A), PPM1A (gene 5494) (P35813 whole entry, looked up): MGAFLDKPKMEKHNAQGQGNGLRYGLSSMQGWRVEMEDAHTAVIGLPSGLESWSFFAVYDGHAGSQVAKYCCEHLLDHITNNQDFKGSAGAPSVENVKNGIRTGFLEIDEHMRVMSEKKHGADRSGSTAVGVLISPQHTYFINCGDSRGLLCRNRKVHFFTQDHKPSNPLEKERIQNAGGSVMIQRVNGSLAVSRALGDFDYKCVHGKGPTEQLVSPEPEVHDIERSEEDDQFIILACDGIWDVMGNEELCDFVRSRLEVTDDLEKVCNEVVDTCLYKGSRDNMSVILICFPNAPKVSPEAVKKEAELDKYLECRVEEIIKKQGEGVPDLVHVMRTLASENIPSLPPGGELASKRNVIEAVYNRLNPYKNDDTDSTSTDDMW
# Method in brief: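 Cell-free recombinant PPM1A phosphatase assay with fluorescent substrate, read 1 h after dosing by electrophoretic mobility shift. Chemicals screened in duplicate at 25 uM, then in concentration-response up to 50 uM; loss of activity versus DMSO.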
# [18] = biological target: human Matrix Metalloproteinase-2 (MMP2), MMP2 (gene 4313) (UniProt P08253); test: NVS_ENZ_hMMP2: NovaScreen (NVS) Enzymatic Assay for human Matrix Metalloproteinase-2 (MMP2) (AID 2283184)
# Method in brief: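 Cell-free recombinant MMP2 activity with a fluorescent substrate, read 1 h after dosing. Primary screen in duplicate at 25 uM; actives then run in concentration series; loss of signal fitted versus DMSO.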
# [19] = biological target: Collagenase 3 (Homo sapiens) (UniProt P45452); test: NVS_ENZ_hMMP13: NovaScreen (NVS) Enzymatic Assay for human Matrix Metalloproteinase-13 (MMP13) (AID 2283182)
# Method in brief: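 Recombinant MMP13 cleaving fluorescent substrate, cell-free, measured 1 h after dosing. Primary duplicate screen at 25 uM; actives tested in concentration-response up to 50 uM; loss of signal relative to DMSO.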
# [20] = biological target: PPP2CA (gene 5515) (UniProt P67775); test: NVS_ENZ_hPPP2CA: NovaScreen (NVS) Enzymatic Assay for human Protein Phosphatase 2 Aatalytic subunit Alpha (PPP2CA) (AID 2283199)
# Method in brief: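 Recombinant human PPP2CA with fluorescent substrate; product separated from substrate by electrophoretic mobility shift, read 1.33 h after dosing. Duplicate single-point at 25 uM, then singleton concentration-response up to 50 uM; loss of signal versus DMSO.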
smiles,measurement,setting,value
O=C(O)C(F)(F)C(F)(F)C(F)(F)C(F)(F)C(F)(F)C(F)(F)C(F)(F)C(F)(F)F,outcome,[1],inactive
same,AC50,[2],40.7 µM (active)
same,outcome,[3],inactive
same,outcome,[4],inactive
same,outcome,[5],inactive
same,outcome,[6],inactive
CCCN(CCC)N=O,outcome,[7],inactive
O=C(O)C(F)(F)C(F)(F)C(F)(F)C(F)(F)C(F)(F)F,outcome,[8],inactive
same,outcome,[9],inactive
same,outcome,[4],inactive
same,outcome,[10],inactive
same,outcome,[5],inactive
CC1=C2C[C@H]3[C@@H](CC=C4C[C@@H](O)CC[C@@]43C)[C@@H]2CC[C@]12O[C@@H]1C[C@H](C)CN[C@H]1[C@H]2C,AC50,[1],19 µM (active)
same,outcome,[11],inactive
same,outcome,[7],inactive
same,outcome,[3],inactive
same,outcome,[9],inactive
same,outcome,[12],inactive
same,outcome,[4],inactive
same,outcome,[10],inactive
same,outcome,[6],inactive
same,AC50,[13],6.4 µM (active)
c1cc2ccc3cccc4ccc(c1)c2c34,outcome,[2],inactive
CCCCCCCCCc1ccc(O)cc1,outcome,[14],inactive
O=C(O)C(F)(F)C(F)(F)C(F)(F)C(F)(F)C(F)(F)C(F)(F)C(F)(F)C(F)(F)C(F)(F)F,AC50,[15],12.5 µM (active)
same,AC50,[16],43.3 µM (active)
Cc1cccc([N+](=O)[O-])c1,outcome,[16],inactive
same,outcome,[5],inactive
CCNc1nc(NC(C)C)nc(SC)n1,AC50,[7],2.15 µM (active)
ClC1=C(Cl)[C@]2(Cl)[C@@H]3[C@@H](Cl)[C@H]4O[C@H]4[C@@H]3C1(Cl)C2(Cl)Cl,outcome,[16],inactive
C=CC(N)=O,outcome,[17],inactive
Clc1ccc(C(c2ccccc2Cl)C(Cl)(Cl)Cl)cc1 (stereo not drawn),outcome,[17],inactive
same,outcome,[16],inactive
O=S(=O)(O)C(F)(F)C(F)(F)C(F)(F)C(F)(F)C(F)(F)C(F)(F)F,outcome,[8],inactive
same,outcome,[7],inactive
same,outcome,[9],inactive
same,outcome,[5],inactive
CCSC(=O)N(CC)C1CCCCC1,outcome,[1],inactive
CCOCCOC(C)=O,outcome,[4],inactive
CCC(C)c1cc([N+](=O)[O-])cc([N+](=O)[O-])c1O (stereo not drawn),outcome,[17],inactive
NS(=O)(=O)C(F)(F)C(F)(F)C(F)(F)C(F)(F)C(F)(F)C(F)(F)C(F)(F)C(F)(F)F,outcome,[17],inactive
O=C(N[C@H]1CN2CCC1CC2)c1cc2ccoc2cn1,outcome,[8],inactive
O=NN(c1ccccc1)c1ccccc1,outcome,[18],inactive
Sc1ccccc1,AC50,[14],4.12 µM (active)
CC(C)C(=O)OCC(C)(C)C(OC(=O)C(C)C)C(C)C (stereo not drawn),outcome,[18],inactive
same,outcome,[14],inactive
same,outcome,[9],inactive
same,outcome,[12],inactive
same,outcome,[16],inactive
same,outcome,[13],inactive
CCCCCCCCCC[N+](C)(C)CCCCCCCCCC,outcome,[19],inactive
CO/C=C(/C(=O)OC)c1ccccc1COc1cccc(C(F)(F)F)n1,outcome,[15],inactive
same,outcome,[14],inactive
Oc1ccc(C(c2ccc(O)cc2)(C(F)(F)F)C(F)(F)F)cc1,outcome,[8],inactive
same,outcome,[4],inactive
same,outcome,[10],inactive
ClC1=C(Cl)[C@]2(Cl)[C@@H]3[C@H]4C[C@H]([C@@H]5O[C@H]45)[C@@H]3[C@@]1(Cl)C2(Cl)Cl,outcome,[11],inactive
Cc1cc2c3c(c1)C(c1ccccc1)=N[C@@H](NC(=O)c1ccncc1)C(=O)N3CC2,AC50,[7],1.36 µM (active)
same,AC50,[9],5.66 µM (active)
same,outcome,[17],inactive
Cc1cc(-c2ccc(N)c(C)c2)ccc1N,outcome,[20],inactive
same,outcome,[16],inactive
CN(C)CCO,outcome,[11],inactive
